Test results published in ChEMBL document CHEMBL1961873, “Compounds: GSK PKIS; Assays: Nanosyn kinase panel” (2012).

The molecules below were run against Rho-associated protein kinase 1 (Homo sapiens) (UniProt Q13464). Conditions: at 1 µM.
Sequence of Rho-associated protein kinase 1 (Homo sapiens) (Q13464 2-1354 limits assumed): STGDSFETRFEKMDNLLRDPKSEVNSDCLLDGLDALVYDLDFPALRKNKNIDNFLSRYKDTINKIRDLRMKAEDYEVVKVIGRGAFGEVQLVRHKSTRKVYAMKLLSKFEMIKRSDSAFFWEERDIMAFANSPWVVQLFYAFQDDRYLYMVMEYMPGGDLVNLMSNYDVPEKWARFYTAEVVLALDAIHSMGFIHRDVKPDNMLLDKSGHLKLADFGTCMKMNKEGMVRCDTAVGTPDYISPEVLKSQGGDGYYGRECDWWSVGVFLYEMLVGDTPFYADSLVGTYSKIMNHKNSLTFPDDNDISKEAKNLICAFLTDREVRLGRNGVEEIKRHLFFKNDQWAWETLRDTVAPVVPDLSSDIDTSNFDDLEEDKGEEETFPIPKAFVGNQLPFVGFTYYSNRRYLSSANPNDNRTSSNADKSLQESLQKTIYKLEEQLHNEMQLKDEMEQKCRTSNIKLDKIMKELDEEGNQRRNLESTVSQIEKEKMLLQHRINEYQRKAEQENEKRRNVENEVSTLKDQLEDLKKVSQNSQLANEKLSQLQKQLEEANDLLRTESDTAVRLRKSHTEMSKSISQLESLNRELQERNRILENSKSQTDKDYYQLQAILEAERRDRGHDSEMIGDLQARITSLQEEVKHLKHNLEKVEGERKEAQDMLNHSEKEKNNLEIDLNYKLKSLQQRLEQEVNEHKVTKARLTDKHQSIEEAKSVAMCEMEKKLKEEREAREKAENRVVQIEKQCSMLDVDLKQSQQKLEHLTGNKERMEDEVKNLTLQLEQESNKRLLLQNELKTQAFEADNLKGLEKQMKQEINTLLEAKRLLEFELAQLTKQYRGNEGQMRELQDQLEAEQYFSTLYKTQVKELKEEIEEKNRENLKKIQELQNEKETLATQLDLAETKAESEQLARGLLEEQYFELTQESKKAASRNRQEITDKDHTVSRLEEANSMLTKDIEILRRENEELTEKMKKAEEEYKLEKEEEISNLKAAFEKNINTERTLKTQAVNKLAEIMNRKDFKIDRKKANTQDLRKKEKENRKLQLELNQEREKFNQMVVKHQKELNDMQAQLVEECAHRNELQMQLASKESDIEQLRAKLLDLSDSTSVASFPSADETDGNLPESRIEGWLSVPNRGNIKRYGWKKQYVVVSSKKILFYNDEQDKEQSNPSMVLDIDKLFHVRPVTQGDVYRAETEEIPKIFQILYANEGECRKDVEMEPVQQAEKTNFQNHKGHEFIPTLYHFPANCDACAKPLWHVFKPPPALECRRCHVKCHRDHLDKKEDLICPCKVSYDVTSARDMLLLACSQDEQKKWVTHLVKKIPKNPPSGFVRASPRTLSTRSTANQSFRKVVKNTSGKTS

Compound	inhibition [%]
COc1cc(/C=N/Nc2ncnc3[nH]ncc23)ccc1O	5.67
CS(=O)(=O)CCNCc1coc(-c2ccc3ncnc(Nc4ccc(OCc5ccccc5)cc4)c3c2)c1	1.33
Cc1cccc2c1NC(=O)/C2=N\Nc1ccc(S(N)(=O)=O)cc1	2.1
c1ccc(-c2nc3n(c2-c2ccc4c(c2)OCO4)CCC3)nc1	5.65
COc1cc(Nc2nccc(Nc3ccc4c(C)n[nH]c4c3)n2)cc(OC)c1OC	7.47
COc1ccc(-c2cc3c(N)ncnc3o2)cc1	1.74
COc1ccc(-c2nn3ncccc3c2-c2ccnc(Nc3ccc4c(c3)OCCO4)n2)cc1	0.84
CCn1c(-c2nonc2N)nc2c(C#CC(C)(C)O)nc(OC[C@H](N)c3ccccc3)cc21	24.7
Clc1ccc(-c2nn3ncccc3c2-c2ccnc(Nc3ccccc3)n2)cc1	4.03
CN1CCC(n2cnc(-c3ccc(F)cc3)c2-c2ccnc(Nc3ccccc3)n2)CC1	0.32
CNC(=O)c1cc(-c2ccc(F)cc2)cc(-c2ccc(S(=O)(=O)N3CCCC3)cc2)c1N	1.95
COc1cc2c(cc1Nc1nc(Nc3ccsc3C(N)=O)c3cc[nH]c3n1)N(C(=O)CN(C)C)CCC2(C)C	66.5
CCN(CC)S(=O)(=O)c1ccc(OC)c(Nc2ncc(-c3ccccc3)o2)c1	2.02
CCn1c(-c2nonc2N)nc2ccccc21	36.6
NC(=O)c1sc(-n2cnc3ccc(C(F)(F)F)cc32)cc1OCc1ccccc1Br	3.95
CNC(=O)c1cncc(/C=C/c2ccccc2Cl)c1	1.5
COc1ccc(-c2oc3ncnc(N)c3c2-c2ccc(NC(=O)Nc3cc(C(F)(F)F)ccc3F)cc2)cc1	11.5

Compound	inhibition [%]
COC(=O)Nc1nc2ccc(S(=O)(=O)c3ccc(NC(=O)Nc4cc(C(F)(F)F)ccc4F)cc3)cc2[nH]1	2.05
Cc1cccc(Nc2ncc(-c3ccccc3)o2)c1	4.38
NS(=O)(=O)c1ccc(Nc2ncc(-c3ccccc3)o2)cc1	2.68
COc1cc(N2CCN(C(C)C)CC2)ccc1Nc1nc(Nc2ccc(F)cc2C(N)=O)c2cc[nH]c2n1	23.5
COc1ccc2[nH]c3c4[nH]c5ccc(OC)cc5c4c4c(c3c2c1)C(=O)NC4=O	7.02
CCn1c(-c2nonc2N)nc2c(C#CC(C)(C)O)ncc(OC3CCNCC3)c21	24.3
CNC(=O)c1cccc(C#Cc2cncnc2Nc2ccc(OCc3cccc(F)c3)c(Cl)c2)c1	-0.1
CCCN(CCS(C)(=O)=O)Cc1ccc(-c2ccc3ncnc(Nc4ccc(OCc5cccc(F)c5)c(Cl)c4)c3c2)o1	0.05
N#Cc1c(NC(=O)CN2CCOCC2)sc2c1CCCC2	0.87
N#Cc1c(NC(=O)c2ccc(F)cc2)sc2c1CCCC2	1.82
COc1ccc(CNC(=O)c2ccc(-c3cc(-c4nnc(C)o4)ccc3C)cc2)cc1	2.35
CN1CCC(n2cnc(-c3ccc(F)cc3)c2-c2ccnc(N)n2)CC1	1.34
O=C(Nc1n[nH]c2cc(-c3ccc(F)cc3)ccc12)C1CC1	9.51
CC1=C(C(=O)Nc2cc(Cl)c3[nH]ncc3c2)C(c2ccc(C(F)(F)F)cc2)CC(=O)N1 (stereo unspecified)	84
CCN1CCC(CC(=O)Nc2n[nH]c3nnc(-c4cccc(F)c4F)cc23)CC1	0.43
CC(C)COC(=O)c1ccc2c(c1)/C(=C/Nc1ccc(S(N)(=O)=O)cc1)C(=O)N2	30.2

These molecules were tested against Rho-associated protein kinase 2 (Homo sapiens) (UniProt O75116). Conditions: at 0.1 µM.
Sequence of Rho-associated protein kinase 2 (Homo sapiens) (O75116 whole entry, looked up): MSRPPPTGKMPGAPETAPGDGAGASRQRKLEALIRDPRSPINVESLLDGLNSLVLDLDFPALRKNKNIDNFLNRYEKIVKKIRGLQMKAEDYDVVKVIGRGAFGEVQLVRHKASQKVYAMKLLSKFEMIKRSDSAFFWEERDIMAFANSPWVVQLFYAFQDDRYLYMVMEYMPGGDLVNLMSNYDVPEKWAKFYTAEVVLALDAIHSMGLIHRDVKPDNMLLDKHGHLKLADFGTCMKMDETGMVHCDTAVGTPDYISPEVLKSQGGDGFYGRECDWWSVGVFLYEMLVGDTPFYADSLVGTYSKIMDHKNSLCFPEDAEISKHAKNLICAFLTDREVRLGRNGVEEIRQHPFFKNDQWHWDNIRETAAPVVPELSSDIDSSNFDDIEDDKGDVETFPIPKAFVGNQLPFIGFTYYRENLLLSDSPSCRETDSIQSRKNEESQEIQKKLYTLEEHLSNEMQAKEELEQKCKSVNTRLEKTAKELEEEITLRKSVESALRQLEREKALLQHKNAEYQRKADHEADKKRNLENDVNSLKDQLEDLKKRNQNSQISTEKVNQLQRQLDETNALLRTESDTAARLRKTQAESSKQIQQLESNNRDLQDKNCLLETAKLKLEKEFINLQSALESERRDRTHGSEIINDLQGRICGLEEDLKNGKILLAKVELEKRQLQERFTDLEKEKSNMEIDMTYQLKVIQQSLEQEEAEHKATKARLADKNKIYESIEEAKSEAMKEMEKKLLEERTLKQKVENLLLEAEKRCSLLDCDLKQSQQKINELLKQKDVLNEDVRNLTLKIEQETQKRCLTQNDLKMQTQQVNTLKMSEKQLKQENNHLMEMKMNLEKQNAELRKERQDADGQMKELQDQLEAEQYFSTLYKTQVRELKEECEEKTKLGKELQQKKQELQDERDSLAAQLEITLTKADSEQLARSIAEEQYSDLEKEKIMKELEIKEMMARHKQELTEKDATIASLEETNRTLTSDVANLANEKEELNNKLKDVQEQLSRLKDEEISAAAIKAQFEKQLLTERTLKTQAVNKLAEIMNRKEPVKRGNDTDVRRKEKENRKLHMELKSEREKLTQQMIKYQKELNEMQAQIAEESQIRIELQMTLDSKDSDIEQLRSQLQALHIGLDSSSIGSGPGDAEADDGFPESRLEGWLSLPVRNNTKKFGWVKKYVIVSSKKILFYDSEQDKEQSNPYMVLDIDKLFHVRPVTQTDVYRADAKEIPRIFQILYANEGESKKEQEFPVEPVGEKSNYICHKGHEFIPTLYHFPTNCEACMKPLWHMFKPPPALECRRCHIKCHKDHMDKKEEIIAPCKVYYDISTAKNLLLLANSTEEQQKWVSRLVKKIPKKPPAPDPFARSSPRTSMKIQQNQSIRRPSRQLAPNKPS

Compound	inhibition [%]
COc1cc(/C=N/Nc2ncnc3[nH]ncc23)ccc1O	4.64
CS(=O)(=O)CCNCc1coc(-c2ccc3ncnc(Nc4ccc(OCc5ccccc5)cc4)c3c2)c1	1.66
Cc1cccc2c1NC(=O)/C2=N\Nc1ccc(S(N)(=O)=O)cc1	3.93
c1ccc(-c2nc3n(c2-c2ccc4c(c2)OCO4)CCC3)nc1	5.54
COc1cc(Nc2nccc(Nc3ccc4c(C)n[nH]c4c3)n2)cc(OC)c1OC	1.83
COc1ccc(-c2cc3c(N)ncnc3o2)cc1	0.73
COc1ccc(-c2nn3ncccc3c2-c2ccnc(Nc3ccc4c(c3)OCCO4)n2)cc1	-0.09
CCn1c(-c2nonc2N)nc2c(C#CC(C)(C)O)nc(OC[C@H](N)c3ccccc3)cc21	9.12
Clc1ccc(-c2nn3ncccc3c2-c2ccnc(Nc3ccccc3)n2)cc1	2.19
CN1CCC(n2cnc(-c3ccc(F)cc3)c2-c2ccnc(Nc3ccccc3)n2)CC1	0.82
CNC(=O)c1cc(-c2ccc(F)cc2)cc(-c2ccc(S(=O)(=O)N3CCCC3)cc2)c1N	1.69
COc1cc2c(cc1Nc1nc(Nc3ccsc3C(N)=O)c3cc[nH]c3n1)N(C(=O)CN(C)C)CCC2(C)C	29.2
CCN(CC)S(=O)(=O)c1ccc(OC)c(Nc2ncc(-c3ccccc3)o2)c1	1.64
CCn1c(-c2nonc2N)nc2ccccc21	9.34
NC(=O)c1sc(-n2cnc3ccc(C(F)(F)F)cc32)cc1OCc1ccccc1Br	2.8
CNC(=O)c1cncc(/C=C/c2ccccc2Cl)c1	3.13
COc1ccc(-c2oc3ncnc(N)c3c2-c2ccc(NC(=O)Nc3cc(C(F)(F)F)ccc3F)cc2)cc1	6.51

Compound	inhibition [%]
COC(=O)Nc1nc2ccc(S(=O)(=O)c3ccc(NC(=O)Nc4cc(C(F)(F)F)ccc4F)cc3)cc2[nH]1	1.37
Cc1cccc(Nc2ncc(-c3ccccc3)o2)c1	2.08
NS(=O)(=O)c1ccc(Nc2ncc(-c3ccccc3)o2)cc1	4.4
COc1cc(N2CCN(C(C)C)CC2)ccc1Nc1nc(Nc2ccc(F)cc2C(N)=O)c2cc[nH]c2n1	4.69
COc1ccc2[nH]c3c4[nH]c5ccc(OC)cc5c4c4c(c3c2c1)C(=O)NC4=O	6.62
CCn1c(-c2nonc2N)nc2c(C#CC(C)(C)O)ncc(OC3CCNCC3)c21	4.86
CNC(=O)c1cccc(C#Cc2cncnc2Nc2ccc(OCc3cccc(F)c3)c(Cl)c2)c1	0.98
CCCN(CCS(C)(=O)=O)Cc1ccc(-c2ccc3ncnc(Nc4ccc(OCc5cccc(F)c5)c(Cl)c4)c3c2)o1	1.92
N#Cc1c(NC(=O)CN2CCOCC2)sc2c1CCCC2	5.37
N#Cc1c(NC(=O)c2ccc(F)cc2)sc2c1CCCC2	0.42
COc1ccc(CNC(=O)c2ccc(-c3cc(-c4nnc(C)o4)ccc3C)cc2)cc1	4.11
CN1CCC(n2cnc(-c3ccc(F)cc3)c2-c2ccnc(N)n2)CC1	0.69
O=C(Nc1n[nH]c2cc(-c3ccc(F)cc3)ccc12)C1CC1	7.81
CC1=C(C(=O)Nc2cc(Cl)c3[nH]ncc3c2)C(c2ccc(C(F)(F)F)cc2)CC(=O)N1 (stereo unspecified)	72.3
CCN1CCC(CC(=O)Nc2n[nH]c3nnc(-c4cccc(F)c4F)cc23)CC1	1.58
CC(C)COC(=O)c1ccc2c(c1)/C(=C/Nc1ccc(S(N)(=O)=O)cc1)C(=O)N2	6.15
